Data as given in PubChem BioAssay AID540308 (The Scripps Research Institute Molecular Screening Center, 2011).
About 3,500 (0.97%) of roughly 360,000 compounds were called active. Shown is part of a subset that was picked to be rich in actives. Values without a mark were called inactive.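 The calls were made as follows: active = activation above a per-plate cutoff, the mean activation of sample wells on that plate plus 3 SD (cut at about 8% in these data); inactive = the rest.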

Each compound was assayed against Melanocortin receptor 4 (Homo sapiens) (UniProt P32245) (assay: MC4R agonists recruiting beta-arrestin, primary screen, cell-based, luminescence, agonist arm of biased-ligand search (AID 540308)). Conditions: U2OS MC4R beta-arrestin complementation, at 8.9 µM, active compounds read high, percent of melanotan II response, DMSO zero.
Sequence of Melanocortin receptor 4 (Homo sapiens) (P32245 whole entry, looked up): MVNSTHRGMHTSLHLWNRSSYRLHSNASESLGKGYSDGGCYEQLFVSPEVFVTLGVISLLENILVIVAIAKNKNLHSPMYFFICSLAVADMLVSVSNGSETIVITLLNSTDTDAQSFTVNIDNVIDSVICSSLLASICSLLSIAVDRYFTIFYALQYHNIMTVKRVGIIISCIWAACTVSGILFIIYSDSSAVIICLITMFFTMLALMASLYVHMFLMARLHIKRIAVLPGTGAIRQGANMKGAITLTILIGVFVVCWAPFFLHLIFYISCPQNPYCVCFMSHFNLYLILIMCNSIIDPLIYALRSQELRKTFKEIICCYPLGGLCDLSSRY

Compared with `CS(=O)(=O)N1CCCCC1c1cc(C(=O)NCc2ccccc2)no1` (centres undefined), `COc1ccc(C(=O)N2CCCCC2c2cc(C(=O)Nc3ccccc3)no2)cc1` (centres undefined) is lower in activation: 0.31% for the first, -1.46% for the second.

First: CC1(C(=O)NCc2ccc3c(c2)OCO3)CCN1CCc1ccccc1 (centres undefined)
Second: CSc1ccc(CN2CCC2(C)C(=O)NCc2ccccc2Br)cc1 (centres undefined)
The activation of the first is higher: 1.41% for the first, 0.53% for the second.

First: CCCNC(=O)C1(C)CCCN(C(=O)c2cccc(OC(C)=O)c2C)C1 (centres undefined)
Second: CCCNC(=O)C1(C)CCCN(C(=O)c2oc3ccccc3c2C)C1 (centres undefined)
The activation of the first is lower: -0.89% for the first, -0.51% for the second.

Going from `COC(=O)c1cc(C(=O)N(Cc2ccccc2)c2ccccn2)cc([N+](=O)[O-])c1` to `COc1cc(NC(=O)c2ccccc2)c(OC)cc1NC(=O)Cc1ccccc1`, the activation falls from 2.05% to -1.99%.

Compared with `CC(=O)N(CN1C(=O)C2CC=CCC2C1=O)c1cccc(Cl)c1` (centres undefined), `Cc1cccc(C)c1Cn1c(C)c(C(=O)NCc2cccc(Cl)c2)sc1=O` is higher in activation: -0.75% for the first, -0.04% for the second.

First: Cn1c(Nc2ccc(F)cc2)nc2cc(-c3ccsc3)sc2c1=O
Second: CC(O)(c1cccc(F)c1)c1nc(-c2ccc3c(c2)OCO3)cs1 (centres undefined)
The activation of the first is lower: 2.85% for the first, 3.56% for the second.

First: CN(C(=O)CCN1C(=O)/C(=C/c2ccccc2F)SC1=S)C1CCS(=O)(=O)C1 (centres undefined)
Second: O=C1/C(=C\c2ccccc2Cl)SC(=S)N1CCC(=O)N1CCCc2ccccc21
The activation of the first is lower: -1.67% for the first, -0.74% for the second.

Going from `COc1ccc(-c2coc3c(C(=O)NC(C)C)cccc23)c(C)c1` to `COc1cccc(C(O)c2nc(-c3ccc(C)c(C)c3)cs2)c1` (centres undefined), the activation rises from 0.44% to 1.59%.

First: CCOC(=O)c1c(C)[nH]c(C(=O)NCCN2CCOCC2)c1C
Second: CN(C)C(=O)c1cccc(-c2cnc3c(NC=O)cc(-c4ccc(C(=O)N5CCOCC5)cc4)cn23)c1
The activation of the first is lower: -1.01% for the first, 3.87% for the second.

Compared with `Fc1ccccc1COc1ccccc1CNCc1ccncc1`, `COc1ccc(C(CCNCc2ccccc2F)c2ccc(F)cc2)cc1` (centres undefined) is higher in activation: -1.5% for the first, 2.17% for the second.

Compared with `CN1C[C@@H](CO)O[C@@H](n2cnc3c(N4CCN(CCO)CC4)ncnc32)C1`, `OC[C@@H]1CN(Cc2ccc(Cl)cc2)C[C@H](n2cnc3c(NCc4ccncc4)ncnc32)O1` is higher in activation: -0.08% for the first, 0.2% for the second.

Compared with `COc1ccc(S(=O)(=O)N2CCOC2CNC(=O)C(=O)NCc2ccncc2)cc1C` (centres undefined), `COC(=O)c1ccc(S(=O)(=O)N2CCC(c3nc4ccccc4o3)CC2)cc1` is lower in activation: 0.29% for the first, -0.95% for the second.

Compared with `CCNC(=O)C1(C)CCCN1C(=O)c1ccc(N(C)C)cc1` (centres undefined), `CC1(C(=O)Nc2ccc3c(c2)OCCO3)CCN1C(=O)Cc1cc(F)ccc1F` (centres undefined) is lower in activation: -0.82% for the first, -0.93% for the second.

First: Cc1ccc2[nH]cc(CCNC(=O)c3ccc([N+](=O)[O-])cc3)c2c1
Second: O=C(NCCc1ccc(Cl)cc1Cl)c1cc([N+](=O)[O-])c[nH]c1=O
The activation of the first is higher: -2.01% for the first, -2.62% for the second.

Compared with `CC1(Oc2ccc(Cl)cc2)CCN(Cc2csc3ccccc23)C1` (centres undefined), `CC1(C(=O)NS(=O)(=O)c2cccc(F)c2)CCN1C(=O)c1cccc2ccccc12` (centres undefined) is lower in activation: 5.74% for the first, -0.68% for the second.

Going from `OC(c1ccccc1)c1nc(/C=C/c2ccc(C(F)(F)F)cc2)cs1` (centres undefined) to `COc1cccc(C(O)c2ncc(-c3ccc4ccccc4c3)[nH]2)c1` (centres undefined), the activation falls from 1.43% to -2.03%.

Compared with `COc1cc(/C=C/C(=O)OCC(=O)c2ccccc2)cc(OC)c1OC`, `COc1ccc(/C=C/C(=O)OCC(=O)NC2CCCCCC2)cc1OC` is higher in activation: -2.53% for the first, 0.56% for the second.

Going from `O=C(Nc1ccc(Cl)cc1)c1csc([C@@H]2O[C@H](CO)[C@H](O)[C@H](O)[C@H]2O)n1` to `O=C(Nc1ccc(Cl)cc1)C1Cc2c(-c3ccc4c(c3)OCO4)ccnc2O1` (centres undefined), the activation rises from -0.59% to 1.36%.

First: CCOCCC(=O)Nc1ccc2c(c1)c(=O)n(C)n2-c1ccc2ccccc2c1
Second: COc1ccc(-n2nnc3c(=O)n(CC(=O)OCc4ccccc4)cnc32)cc1
The activation of the first is lower: -1.1% for the first, 1.74% for the second.

Compared with `Oc1c(Br)cc(/C=N/NC(=S)NCC2CCCO2)cc1Br` (centres undefined), `O=C(COc1ccc(/C=N/NC(=O)c2ccc(O)cc2)cc1)Nc1ccc([N+](=O)[O-])cc1` is higher in activation: -1.36% for the first, 2.23% for the second.

Compared with `COc1ccc(-n2nnc3c(=O)n(CC(=O)N4CCC(Cc5ccccc5)CC4)cnc32)cc1`, `O=C(COC(=O)Cn1cnc2ccccc21)Nc1cccc2c1C(=O)c1ccccc1C2=O` is lower in activation: 3.13% for the first, -2.17% for the second.

First: Cc1c(C(=O)NCc2ccc(C#N)cc2)sc(=O)n1Cc1ccc(C(=O)N(C)C)cc1
Second: CN(C)C(=O)c1cccc(-c2cnc3sc(NCc4ccc5c(c4)OCO5)nn23)c1
The activation of the first is higher: 1.47% for the first, 0.82% for the second.

First: COc1cc(/C=C(/NC(=O)c2ccccc2)C(=O)Nc2cccc(O)c2)c([N+](=O)[O-])cc1OC
Second: COc1ccc(NC(=O)/C(C#N)=C\c2cc(OC)c(OCc3ccc(C(=O)O)cc3)cc2Br)cc1
The activation of the first is higher: 0.1% for the first, -1.04% for the second.

First: O=C(COC(=O)c1ccccc1)Nc1ccccc1Sc1ccccc1
Second: CC1(C(=O)NS(=O)(=O)c2ccccc2)CCN1C(=O)Cc1ccc(-c2ccccc2)cc1 (centres undefined)
The activation of the first is higher: -0.01% for the first, -1.08% for the second.

First: COc1cc(CNc2ncnc3c2ncn3[C@H]2CN(Cc3cccs3)C[C@@H](CO)O2)cc(OC)c1OC
Second: COc1ccc(-c2cc(NC=O)c3ncc(-c4cc(OC)c(OC)c(OC)c4)n3c2)c(OC)c1
The activation of the first is lower: 1% for the first, 7.55% for the second.

Compared with `CCc1nc2c(OCc3ccccc3)cccn2c1N(C)C(=O)c1ccco1`, `CCc1nc2c(OCc3ccc(F)c(F)c3)cccn2c1N(C)C(=O)c1ccco1` is higher in activation: -0.58% for the first, 1.17% for the second.

Compared with `Cc1ccc(NC(=O)O/N=C/c2cccc([N+](=O)[O-])c2)cc1`, `COc1ccc(O)c(/C=N/N=C/c2cccc([N+](=O)[O-])c2)c1` is higher in activation: -5.02% for the first, -0.29% for the second.

First: CCCc1ccc(C(O)c2ncc(-c3cccc(OC)c3)[nH]2)cc1 (centres undefined)
Second: COc1ccc(CCCNC(=O)C2Cc3c(-c4cccc(C(N)=O)c4)ccnc3O2)cc1 (centres undefined)
The activation of the first is lower: -1.27% for the first, -1.12% for the second.

Going from `CC[C@]1(C(=O)OC)[C@H]2C(=O)N(Cc3ccccc3)C(=O)[C@H]2[C@H]2CN=C(SCc3ccccc3)N21` to `CCCN=C1N(C)C[C@@H]2[C@@H]3C(=O)N(Cc4ccccc4)C(=O)[C@@H]3[C@](C)(C(=O)OC)N12`, the activation falls from -0.47% to -1.43%.

First: CC(C)(C)C(=O)Nc1ccc(C(=O)N/N=C/c2ccccc2OC(=O)c2ccc(Cl)cc2Cl)cc1
Second: CC(=O)c1ccc(-c2cnc3c(NC=O)cc(-c4cccc(NS(C)(=O)=O)c4)cn23)cc1
The activation of the first is lower: -0.61% for the first, -0.24% for the second.

First: CN(C)CCNC(=O)c1ccc(-c2cn3c(-c4ccc(Oc5ccccc5)cc4)cnc3cn2)cc1
Second: CC(=O)c1cccc(-c2cnc3c(NC=O)cc(-c4ccccc4Oc4ccccc4)cn23)c1
The activation of the first is lower: 1.4% for the first, 3.06% for the second.

Going from `CC(=O)c1cccc(-c2cnc3c(NC=O)cc(-c4ccc(N5CCN(C)CC5)cc4)cn23)c1` to `CC(=O)c1cccc(-c2cnc3c(NC=O)cc(-c4cccc(C(=O)N(C)C)c4)cn23)c1`, the activation rises from -0.45% to 6.06%.

Going from `COc1ccc(-c2cc(NC=O)c3ncc(-c4cccc(C(=O)N(C)C)c4)n3c2)c(OC)c1` to `CCc1nc2c(OCc3cccc(OC)c3)cccn2c1N(C)C(=O)C(C)C`, the activation falls from 5.89% to 1.4%.

Going from `CC(C)NC(=O)C1(C)CCCCN1Cc1cccc(C(F)(F)F)c1` (centres undefined) to `CCOCC(=O)Nc1cc(OC)c(Cl)cc1OC`, the activation falls from 1.6% to -0.35%.

In the case of `O=C(CCl)N(Cc1cccc([N+](=O)[O-])c1)c1cccc(Cl)c1`, the activation is reported as 20.4% (active).
In the case of `Cc1ccc(-c2nn(-c3ccccc3)cc2/C=C2\SC(=S)N(CCCCCC(=O)O)C2=O)o1`, the activation is reported as 8.64% (active).
For `COc1cccc(CNCCc2c[nH]c3ccccc23)c1OCc1ccccc1F`, the activation was 10.3% (active).
`O=C(NCCc1c[nH]c2ccc(Cl)cc12)c1ccc([N+](=O)[O-])cc1` was tested, and the activation was 10.4% (active).
With `CCOc1ccc(/C=C/C(=O)OCC(=O)c2ccccc2OC)cc1OC` the activation was 12.9% (active).
In the case of `O=C(Cn1cnc2c(nnn2-c2ccccc2)c1=O)N1CCC(Cc2ccccc2)CC1`, the activation is reported as 11.7% (active).
`COc1cc(/C=C(\C#N)C(=O)Nc2ccc3ccccc3c2)c([N+](=O)[O-])cc1OC` was tested, and the activation was 20.1% (active).
For `O=C(COC(=O)c1cccc(Br)c1)Nc1cccc2c1C(=O)c1ccccc1C2=O`, the activation was 22.1% (active).
With `O=[N+]([O-])c1cccc(C=NN=Cc2ccccc2O)c1` the activation was 9.24% (active).
In the case of `CCN1C[C@@H]2[C@@H]3C(=O)N(Cc4ccccc4)C(=O)[C@@H]3[C@](Cc3ccccc3)(C(=O)OC)N2C1=NC1CCCCC1`, the activation is reported as 13.2% (active).
In the case of `O=C(N/N=C/c1ccc(OC(=O)c2ccccc2Cl)cc1)c1ccc(O)cc1`, the activation is reported as 13.4% (active).
For `CN(C)C(=O)c1cccc(-c2cnc3c(NC=O)cc(-c4ccc(F)cc4)cn23)c1`, the activation was 11.3% (active).
For `CC(=O)c1cccc(-c2cnc3c(NC=O)cc(-c4ccc(N(C)C)cc4)cn23)c1`, the activation was 10% (active).
`COc1ccc(-c2cc(NC=O)c3ncc(-c4ccccc4)n3c2)cc1OC` was tested, and the activation was 21.5% (active).
`CN(C)CCNC(=O)c1cccc(-c2cnc3c(NC=O)cc(-c4cccc(C(F)(F)F)c4)cn23)c1` was tested, and the activation was 13.3% (active).
In the case of `COc1cc(NC(=O)c2ccc(-c3csc(C)n3)cc2)c(OC)cc1Cl`, the activation is reported as 9.13% (active).
